Bioassay records deposited in PubChem BioAssay by several laboratories.
KKLEB cytotox: reduces viability of KKLEB cystic fibrosis airway cells. activity change (cytotoxicity), % at 5 µM. 0.36% of 360,000 active. KKLEB CF airway cells viability, ATPlite luminescence, overnight; hits give low values; cells stimulated with P. aeruginosa culture filtrate. AID 602141;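 active = corrected activity change at or below -50% at 5 µM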
HIF-2a block: blocks HIF-2a reporter activity; inhibition, % at 18.8 µM; 786-0 RCC cells HIF-2a reporter, luciferase luminescence, overnight; 0.72% of 360,000 active;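 active = inhibition of the luminescence signal of 40% or more relative to plate controls, in a single-dose primary screen at 18.75 µM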
Peg3 promoter: reduces Peg3 promoter-driven luciferase expression in HeLa | HeLa PEG-Prom luciferase reporter, luminescence, overnight | inhibition, % at 20 µM | 1.7% of 360,000 active;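 active = inhibition of at least 50% at 20 µM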
CF NFkB inh: cystic fibrosis NF-kB activation inhibition | inhibition, % at 5 µM | 0.86% of 360,000 active | KKLEB NF-kB-GFP reporter, PAF-induced, GFP fluorescence overnight;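 active = at least 50% inhibition at 5 µM, scaled per plate between neutral and stimulator controls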;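 note: PAF is a Pseudomonas aeruginosa culture filtrate used as stimulus; plate controls were PAF-stimulated DMSO wells for no effect and unstimulated DMSO wells for full effect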
ABHD5-PLIN5 inh: blocks binding of human ABHD5 to perilipin-5; inhibition, % at 4 µM; Split G. princeps luciferase complementation, luminescence, 4 h; 0.78% of 360,000 active;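 active = inhibition above the mean inhibition across every tested compound plus 3 SD, cut at about 22% in these data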;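 note: 0% = DMSO only wells and the 100% control is not disclosed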
TRPM1 prom inh: inhibitors of MITF-driven TRPM1 promoter in melanoma cells. 0.83% of 330,000 active. SK-MEL-5 TRPM1 promoter luciferase, 24 h. AID 488899. inhibition, % at 12.5 µM;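 active = mean inhibition across replicates of 60% or more, whatever share of single replicates reaches that level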
ABHD5 PLIN5 conf: confirmation of human ABHD5-PLIN5 interaction inhibitors; shares compounds with ABHD5-PLIN5 inh; biochemical ABHD5-PLIN5 interaction, luminescence; inhibition, % at 4 µM; 67% of 2,200 active; AID 651612; in the data active = inhibition above about 23%;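 note: 0% = DMSO vehicle wells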
HNF4 split-luc: active in HNF4 split-luciferase counter-screen for ABHD5-PLIN5 inhibitors; shares compounds with ABHD5-PLIN5 inh; HNF4 dimerization, luminescence, biochemical; inhibition, % at 4 µM; 77% of 2,200 active; AID 651674;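 active = mean inhibition across replicate wells exceeding the computed hit threshold, cut at about 13% in these data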;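 note: light from luciferase halves that rejoin when HNF4 fusion proteins dimerize; 0% = DMSO only wells and the 100% control is not given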
The depositor's hits bear a star; x = no result shown. Rows were chosen to be rich in hits. Some 3.1% of all compounds tested hit in one or more screens of this group.

SMILES | KKLEB cytotox | HIF-2a block | Peg3 promoter | CF NFkB inh | ABHD5-PLIN5 inh | TRPM1 prom inh | ABHD5 PLIN5 conf | HNF4 split-luc
C[C@@]12CCC=C[C@H]1[C@H](c1ccc(/C=C/c3ccccc3)cc1F)N(Cc1ccccc1)C2=O | -9.4 | 19.4 | 10.7 | 22.5 | -14.8 | -12.9 | x | x
Cc1nn(CCc2nc(-c3ccco3)cs2)c2[nH]c(=O)cc(C(F)(F)F)c12 | -2.1 | 6.2 | 6.6 | -16.8 | 41.4* | 2.1 | 21.3 | 16.3*
COc1cc(OC)cc(-c2cc3nc(C)c(CCC(=O)NC(C)CCc4ccco4)c(C)n3n2)c1 (stereo not given) | -5.8 | 39.0 | 14.9 | -7.6 | 0.4 | -4.3 | x | x
C[C@@H]1CN([C@H](C)CO)C(=O)c2cc(Br)cnc2O[C@@H]1CN(C)C(=O)Cc1ccccc1 | -4.3 | 3.7 | 10.9 | -14.5 | 0.2 | x | x | x
O=c1[nH]c(-c2ccccc2)c(-c2ccccc2)o1 | 6.7 | 14.9 | 8.9 | -4.8 | -4.7 | 0.0 | x | x
CCCSc1nnc(CSc2nc(C)cc(C)n2)n1C | -7.8 | 17.9 | -4.5 | 9.7 | -0.2 | -2.6 | x | x
Cc1cc(SCC(=O)NC(=O)NCc2ccco2)nc2c(C)cccc12 | 6.1 | 20.3 | 12.2 | 19.1 | 40.1* | 10.5 | 27.2* | 38.4*
COc1cccc(NC(=O)CSc2c3c(nc4ccccc24)CCCC3)c1 | -13.0 | 15.2 | -6.8 | 34.5 | 34.2* | 1.0 | 39.4* | 46.3*
COc1ccc(NC(=O)CCS(=O)(=O)c2ccc3c(c2)CCN3C(C)=O)cc1 | -0.5 | 18.6 | 2.1 | -7.5 | 3.8 | 7.6 | x | x
CCCCCCCCCc1conc1C(=O)/C=C/c1ccco1 | x | 5.8 | x | x | 25.3* | x | 26.2* | 20.9*
COc1ccc(-c2cc(NC=O)c3ncc(-c4cccc(C(C)=O)c4)n3c2)cc1 | -1.7 | -33.5 | 27.8 | -0.6 | 11.1 | x | x | x
O=C(CSc1n[nH]c(-c2ccccc2)n1)NC(=O)NCc1ccco1 | 4.6 | -7.5 | 9.3 | -3.1 | 23.5* | -6.5 | 9.8 | 8.2
COc1cccc(NC(=O)c2ccccc2)c1 | -4.4 | -233.0 | -275.9 | -10.4 | 6.3 | -99.0 | x | x
O=C(CNS(=O)(=O)c1cccc(F)c1)OCC(=O)N1CCCC1=O | 4.1 | 2.6 | -5.8 | -0.9 | -1.6 | -11.9 | x | x
Cc1ccc(S(=O)(=O)N2CCOCC2)cc1C(=O)N1CCN(S(=O)(=O)c2ccccc2F)CC1 | -4.2 | 14.1 | 13.6 | 23.1 | 10.1 | -13.0 | x | x
CS(=O)(=O)c1nc(-c2ccccc2)cc(C(F)(F)F)n1 | -72.9* | 93.8* | 104.0* | 94.9* | 63.3* | 94.6* | 87.7* | 104.2*
Cc1cccc(NC(=O)CN2C(=O)N/C(=C/c3ccc(C)o3)C2=O)c1 | 0.7 | 19.0 | 21.8 | 3.7 | 61.2* | -7.3 | 35.2* | 98.7*
CCCCNC(=O)C1CCC(CNc2nc(=S)[nH]c3ccccc23)CC1 (stereo not given) | 6.7 | 22.5 | 0.5 | -13.6 | -3.0 | 7.7 | x | x
COC(=O)CCNCCSc1nnc(-c2ccco2)n1Cc1ccccc1 | -4.3 | 4.8 | -0.7 | 2.1 | -0.5 | 0.6 | x | x
CCN(CC)CCNC(=O)CSc1c2c(nc3cc(Cl)ccc13)CCCC2 | -9.8 | 12.7 | 78.2* | 15.1 | 32.6* | -22.2 | 46.3* | 40.8*
Cc1cc(C)c(NC(=O)CNC(=O)COC(=O)CNC(=O)c2ccc(Cl)cc2Cl)c(C)c1 | -0.4 | -10.9 | 4.3 | -33.5 | -8.1 | -0.1 | x | x
Cc1ccc(-c2nnc(Nc3ccccc3)c3ccccc23)cc1S(=O)(=O)NCC1CCCO1 (stereo not given) | 9.8 | 23.0 | 28.3 | 11.5 | -2.0 | 11.2 | x | x
CC(C)C(Cl)=NOC(=O)Nc1ccc(S(N)(=O)=O)cc1 | -7.4 | 22.6 | 88.5* | 41.4 | 28.9* | 15.6 | 68.5* | 87.2*
O=S(=O)(NCCc1ccc(F)cc1)c1ccc(F)cc1Br | 14.5 | -8.8 | -12.5 | 3.9 | -10.5 | -0.6 | x | x
CC1(C)C2CCC(CN=C(N)CSS(=O)(=O)O)C1C2 (stereo not given) | 23.8 | 16.9 | -9.2 | -9.2 | 61.3* | x | 78.0* | 51.6*
Cc1ccc(SC(CC(=O)c2ccc(F)cc2)C(=O)O)cc1 (stereo not given) | 0.7 | 8.8 | 12.1 | -22.5 | 84.4* | -8.2 | 24.3* | 70.3*
